These results are taken from PubChem BioAssay (Tox21).

Assay [1] addresses Progesterone receptor (Homo sapiens) (UniProt P06401). The experiment in a line: qHTS assay to identify small molecule agonists of the progesterone receptor (PR) signaling pathway (AID 1346784; calls by dose curve; further: nearly all actives have a fitted effect of over 30% in size). In a few lines: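 Compounds were tested for PR agonism in HEK 293T cells bearing a beta-lactamase gene under UAS control. Treatment lasted 16 hr at 37C; signal came from fluorescence of a FRET substrate.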
On the technique in general: Quantitative high-throughput screening tests each substance at several concentrations.

For assay [2] the target is unchanged. The experiment in a line: qHTS assay to identify small molecule antagonists of the progesterone receptor (PR) signaling pathway (AID 1346795; active means well fitted inhibition curve with a large enough effect in the signal ratio in the repeat runs, not every such curve was filed as active; the % refers to the signal ratio). In a few lines: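 In HEK293T cells bearing the PR-UAS-bla reporter, compound effects on promegestone-driven (1 nM) beta-lactamase expression are assessed after 16 hr using a fluorescent FRET substrate incubated 2 hr at room temperature.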

A short description of assay [3]: qHTS assay to identify small molecule antagonists of the progesterone receptor (PR) signaling pathway - cell viability counter screen (AID 1346798). Further: series mostly up to about 92 µM; nearly all actives have a fitted effect of over 50% in size. In a few lines:
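Following a 4 hr attachment, PR-UAS-bla HEK293T cells in charcoal-stripped FBS medium were exposed to compounds with R5020 for 16 hr; CellTiter-Glo was added and luminescence read after 30 min at room temperature.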

A short description of assay [4]: qHTS assay to identify small molecule agonists of the progesterone receptor (PR) signaling pathway - cell viability counter screen (AID 1346799; calls by dose curve; further: nearly all actives have a fitted effect of over 45% in size). The method, boiled down:
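Here, 3,000 PR-UAS-bla HEK293T cells per well were treated with compounds for 16 hr after a 6 hr preincubation at 37C and 5% CO2; cell viability is the CellTiter-Glo luminescence signal.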

Assay [5] can be described thus: qHTS assay to identify small molecule antagonists of the TGF-beta/Smad signaling pathway - cell viability counter screen (AID 1346824). Further: nearly all actives have a fitted effect of over 50% in size. The method, boiled down:
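Cytotoxicity counter-screen run in the same wells as the beta-lactamase Smad reporter read: CellTiter-Glo luminescence after 30 min at room temperature. HEK 293T SBE-bla cells had 5 hr compound exposure at 37 C with TGF-beta1 (0.25 ng/mL stock).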

The nature of assay [6]: qHTS assay to identify small molecule agonists of the TGF-beta/Smad signaling pathway - cell viability counter screen (AID 1346829). Further: top concentration of the series differs between compounds; nearly all actives have a fitted effect of over 45% in size. The method, boiled down: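 CellTiter-Glo luminescence readout; SBE-bla HEK 293T cells, overnight plating, compound 5 hr at 37 C/5% CO2, then bla substrate 2 hr RT, then CellTiter-Glo 30 min RT.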
Assay [7] can be described thus: qHTS assay to identify small molecule agonists of the TGF-beta/Smad signaling pathway (AID 1346859; active means well fitted activation curve with a large enough effect in the signal ratio in the repeat runs, not every such curve was filed as active; the % refers to the signal ratio; further: series mostly up to about 77 µM). The method, boiled down: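 Each well held 4,000 SBE-bla HEK 293T cells incubated overnight before compound addition; 5 hr later the cleavable FRET substrate went on for 2 hr at room temperature, and fluorescence was read at two emissions.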
The target of assay [8] is Thyrotropin-releasing hormone receptor (Homo sapiens) (UniProt P34981). The experiment in a line: qHTS assay to identify small molecule antagonists of the thyrotropin-releasing hormone receptor (TRHR) signaling pathway (AID 1346877; active means well fitted inhibition curve with a large enough effect in the repeat runs, not every such curve was filed as active; further: series mostly up to about 51 µM). The method, boiled down:
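In this cell-based calcium flux format, HEK293 cells expressing TRHR received test compound for 5 min before the agonist TRH (1 nM final). Dye loading lasted 2 h at 37 °C.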

Assay [9] shares this target. Briefly: qHTS assay to identify small molecule agonists of the thyrotropin-releasing hormone receptor (TRHR) signaling pathway (AID 1346891; calls by dose curve; further: series mostly up to about 58 µM). The method, boiled down:
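Screening of agonists relied on calcium signalling in HEK293 cells expressing human TRHR: dye loading 2 h at 37 °C preceded compound addition and a 3-min fluorescence time course.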

Assay [10] is described as follows: Caspase-3/7 induction in HepG2 cells by small molecules, qHTS assay (AID 1346978). Further: nearly all actives have a fitted effect of over 15% in size. In a few lines: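 Caspase-3/7 induction was measured by Caspase-Glo 3/7 luminescence (30 min, room temperature) after a 17 hr compound exposure of wild-type HepG2 cells seeded at 2,000 per well and pre-incubated 5 hr.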
The nature of assay [11]: Caspase-3/7 induction in CHO-K1 cells by small molecules, qHTS cell viability counter screen (AID 1346979). Further: nearly all actives have a fitted effect of over 35% in size. The method, boiled down:
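CellTiter-Fluor viability check, qHTS format: wild-type CHO-K1, 16hr compound treatment, 1hr reagent incubation, fluorescence read.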

Assay [12] is described as follows: Caspase-3/7 induction in CHO-K1 cells by small molecules, qHTS assay (AID 1346980). Further: nearly all actives have a fitted effect of over 15% in size. The method, boiled down: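 Luminescent Caspase-Glo 3/7 read (30min, room temperature) quantified apoptosis induction. Cells were wild-type CHO-K1, treated with compound for 17hr at 37 C and 5% CO2.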
Assay [13] can be described thus: Caspase-3/7 induction in HepG2 cells by small molecules, qHTS cell viability counter screen (AID 1346981). Further: series mostly up to about 92 µM; nearly all actives have a fitted effect of over 30% in size. In a few lines:
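Counter screen for cytotoxicity: HepG2 exposed 16 hr to compounds, then CellTiter-Fluor viability signal (fluorescence, 1 hr reagent incubation).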

Assay [14] concerns the target Nuclear receptor subfamily 1 group I member 2 (Homo sapiens) (UniProt O75469). The experiment in a line: Human pregnane X receptor (PXR) small molecule agonists, qHTS assay (AID 1346982). Further: nearly all actives have a fitted effect of over 35% in size. Further: potency means the concentration at half of the fitted maximal effect. In a few lines:
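Luminescence (ONE-Glo, 30 min RT) after 24 hr compound exposure of PXR-Luc HepG2 cells; cells rested 5 hr post-plating in 5% charcoal-stripped FBS medium.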

In assay [15] the target is Cytochrome P450 2D6 (Homo sapiens) (UniProt P10635). The experiment in a line: Cytochrome P450 Family 2 Subfamily D Member 6 (CYP2D6) small molecule antagonists: luciferase reporter qHTS assay (AID 1671196). Further: nearly all actives have a fitted effect of over 50% in size. Further: potency means the concentration at half of the fitted maximal effect. The method, boiled down:
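Inhibition of CYP2D6 was gauged by loss of luminescence, since light produced tracks the luciferin generated from a proluciferin substrate. A 10 min room-temperature preincubation preceded 1 h NADPH-supported turnover.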
In general terms: A reporter such as luciferase makes a cellular process visible.

Assay [16] has as its target Cytochrome P450 2C19 (Homo sapiens) (UniProt P33261). The experiment in a line: Cytochrome P450 Family 2 Subfamily C Member 19 (CYP2C19) small molecule antagonists: luciferase reporter qHTS assay (AID 1671197). Further: nearly all actives have a fitted effect of over 65% in size. Further: potency means the concentration at half of the fitted maximal effect. In a few lines:
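Enzyme-substrate mix with proluciferin substrate (P450-Glo CYP2C19 system) preincubated with compounds 10 min at room temperature; NADPH regeneration solution added, 37C for 1 h; detection reagent stops reaction, luminescence read after 20 min. Ketoconazole positive control.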

Assay [17] is described as follows: Human pregnane X receptor (PXR) small molecule agonists, qHTS cell viability counter screen (AID 1346977). Further: nearly all actives have a fitted effect of over 50% in size. In a few lines: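 Tox21 qHTS format; PXR-Luc HepG2, 2,000/well, charcoal-stripped FBS 5%. Cpd exposure 24hr. Read: CellTiter-Fluor fluorescence, multiplexed with luciferase.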
The target of assay [18] is Nuclear receptor subfamily 1 group I member 2 (Rattus norvegicus) (UniProt Q9R1A7). The experiment in a line: Rat pregnane X receptor (rPXR) activation by small molecules, qHTS assay (AID 1346983). Further: nearly all actives have a fitted effect of over 20% in size. Particulars: rPXR luciferase reporter cells, One-Glo luminescence, 24 h; max activation: stronger effect = higher value. The method, boiled down: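 Luminescent readout (One-Glo luciferase, 30 min room temperature) followed 24 hr compound treatment at 37 C of rPXR cells plated 2,000 per well and preincubated 5hr; qHTS format with compounds delivered in DMSO.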

Assay [19] has as its target Nuclear receptor subfamily 1 group I member 2 (Homo sapiens) (UniProt O75469). Briefly: CYP3A4 induction through human pregnane X receptor (PXR) by small molecules, qHTS assay (AID 1346984). Further: nearly all actives have a fitted effect of over 40% in size. In a few lines:
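DPX-2 reporter cells; 24h cpd, 37C; Luciferin-IPA 3uM final x3h; One-Glo 30 min RT; lumi read.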

Structures are written as SMILES. Values without a mark were called inactive. Records with an inconclusive call do not appear. Active and inactive are the calls of the source. Unless noted, the call rests on the fitted dose curve; in most records, active means well fitted curve in the direction sought with a large enough effect in the repeat runs; inconclusive means weak or mixed curves; inactive means no such curve, though single readings can be large; an effect the other way counts as inactive or inconclusive.
On the % scale 0 is the no-effect control and ±100 the full control effect.

Sequence of Thyrotropin-releasing hormone receptor (Homo sapiens) (P34981 whole entry, looked up): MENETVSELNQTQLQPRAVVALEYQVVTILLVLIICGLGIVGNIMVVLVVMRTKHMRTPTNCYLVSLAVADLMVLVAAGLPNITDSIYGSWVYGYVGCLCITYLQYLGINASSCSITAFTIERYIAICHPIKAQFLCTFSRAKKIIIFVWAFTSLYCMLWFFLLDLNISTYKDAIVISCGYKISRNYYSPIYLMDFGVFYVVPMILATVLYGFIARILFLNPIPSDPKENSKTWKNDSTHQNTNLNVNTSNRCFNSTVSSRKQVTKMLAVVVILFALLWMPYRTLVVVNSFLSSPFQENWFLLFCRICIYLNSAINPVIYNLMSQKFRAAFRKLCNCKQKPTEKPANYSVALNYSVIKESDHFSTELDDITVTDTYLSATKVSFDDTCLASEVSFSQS
Sequence of Cytochrome P450 2D6 (Homo sapiens) (P10635 whole entry, looked up): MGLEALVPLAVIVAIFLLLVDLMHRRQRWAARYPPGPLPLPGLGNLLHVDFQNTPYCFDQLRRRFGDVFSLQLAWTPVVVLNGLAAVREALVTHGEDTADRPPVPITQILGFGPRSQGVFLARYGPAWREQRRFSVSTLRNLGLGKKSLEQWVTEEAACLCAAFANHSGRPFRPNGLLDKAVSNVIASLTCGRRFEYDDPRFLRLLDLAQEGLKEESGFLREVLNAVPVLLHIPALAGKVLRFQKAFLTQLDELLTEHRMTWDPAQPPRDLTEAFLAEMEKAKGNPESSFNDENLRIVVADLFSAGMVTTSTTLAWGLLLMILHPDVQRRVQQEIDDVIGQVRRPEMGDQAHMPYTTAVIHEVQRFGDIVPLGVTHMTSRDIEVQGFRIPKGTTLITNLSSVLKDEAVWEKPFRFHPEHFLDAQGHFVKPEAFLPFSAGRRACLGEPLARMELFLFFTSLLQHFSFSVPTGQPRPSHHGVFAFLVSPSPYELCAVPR
Sequence of Cytochrome P450 2C19 (Homo sapiens) (P33261 whole entry, looked up): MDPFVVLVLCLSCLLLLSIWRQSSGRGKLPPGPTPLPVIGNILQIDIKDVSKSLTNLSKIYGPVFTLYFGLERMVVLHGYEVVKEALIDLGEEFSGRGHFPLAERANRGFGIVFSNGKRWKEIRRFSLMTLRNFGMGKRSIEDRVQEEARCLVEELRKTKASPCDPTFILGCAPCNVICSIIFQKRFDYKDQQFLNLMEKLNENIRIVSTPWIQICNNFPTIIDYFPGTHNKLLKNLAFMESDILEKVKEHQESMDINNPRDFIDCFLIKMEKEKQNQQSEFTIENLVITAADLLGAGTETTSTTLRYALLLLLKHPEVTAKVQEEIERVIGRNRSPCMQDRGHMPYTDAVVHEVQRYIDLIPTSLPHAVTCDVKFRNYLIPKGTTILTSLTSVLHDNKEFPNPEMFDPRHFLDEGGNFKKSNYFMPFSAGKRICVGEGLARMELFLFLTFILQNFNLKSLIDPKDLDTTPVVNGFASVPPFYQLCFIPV
Sequence of Nuclear receptor subfamily 1 group I member 2 (Homo sapiens) (O75469 whole entry, looked up): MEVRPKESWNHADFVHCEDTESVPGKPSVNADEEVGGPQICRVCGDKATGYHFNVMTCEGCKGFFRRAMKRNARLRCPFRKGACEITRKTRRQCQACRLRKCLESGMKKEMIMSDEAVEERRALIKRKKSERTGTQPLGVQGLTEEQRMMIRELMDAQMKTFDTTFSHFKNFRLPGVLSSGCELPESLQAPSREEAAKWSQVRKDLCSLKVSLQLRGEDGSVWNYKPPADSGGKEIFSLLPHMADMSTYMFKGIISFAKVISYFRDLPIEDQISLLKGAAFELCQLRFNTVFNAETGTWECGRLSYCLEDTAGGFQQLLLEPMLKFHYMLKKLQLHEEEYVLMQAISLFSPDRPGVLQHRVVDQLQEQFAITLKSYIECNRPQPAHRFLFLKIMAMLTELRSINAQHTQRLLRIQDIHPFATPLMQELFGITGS
Sequence of Progesterone receptor (Homo sapiens) (P06401 whole entry, looked up): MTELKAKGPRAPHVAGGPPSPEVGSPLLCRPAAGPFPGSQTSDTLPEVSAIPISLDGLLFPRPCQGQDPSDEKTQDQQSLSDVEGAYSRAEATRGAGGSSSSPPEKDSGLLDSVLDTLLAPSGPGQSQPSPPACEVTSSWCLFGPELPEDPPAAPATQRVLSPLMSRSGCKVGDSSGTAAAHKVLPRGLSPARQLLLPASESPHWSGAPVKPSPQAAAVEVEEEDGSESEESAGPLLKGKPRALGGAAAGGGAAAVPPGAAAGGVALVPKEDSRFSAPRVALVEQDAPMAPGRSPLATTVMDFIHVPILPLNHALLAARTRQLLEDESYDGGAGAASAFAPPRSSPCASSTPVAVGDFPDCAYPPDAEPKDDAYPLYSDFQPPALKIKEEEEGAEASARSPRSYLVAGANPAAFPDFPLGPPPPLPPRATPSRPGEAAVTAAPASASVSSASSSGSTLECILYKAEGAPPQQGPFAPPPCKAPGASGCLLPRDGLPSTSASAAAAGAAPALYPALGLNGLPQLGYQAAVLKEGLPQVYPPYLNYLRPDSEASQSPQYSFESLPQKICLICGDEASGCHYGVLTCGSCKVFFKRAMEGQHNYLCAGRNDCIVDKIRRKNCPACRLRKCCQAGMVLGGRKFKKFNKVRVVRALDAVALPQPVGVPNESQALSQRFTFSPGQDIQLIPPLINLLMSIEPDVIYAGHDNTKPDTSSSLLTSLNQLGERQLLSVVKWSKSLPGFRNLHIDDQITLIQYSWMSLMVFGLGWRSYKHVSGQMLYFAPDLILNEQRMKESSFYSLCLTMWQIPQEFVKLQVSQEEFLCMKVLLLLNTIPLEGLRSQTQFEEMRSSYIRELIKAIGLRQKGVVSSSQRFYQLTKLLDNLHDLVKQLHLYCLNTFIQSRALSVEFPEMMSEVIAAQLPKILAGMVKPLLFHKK
Sequence of Nuclear receptor subfamily 1 group I member 2 (Rattus norvegicus) (Q9R1A7 whole entry, looked up): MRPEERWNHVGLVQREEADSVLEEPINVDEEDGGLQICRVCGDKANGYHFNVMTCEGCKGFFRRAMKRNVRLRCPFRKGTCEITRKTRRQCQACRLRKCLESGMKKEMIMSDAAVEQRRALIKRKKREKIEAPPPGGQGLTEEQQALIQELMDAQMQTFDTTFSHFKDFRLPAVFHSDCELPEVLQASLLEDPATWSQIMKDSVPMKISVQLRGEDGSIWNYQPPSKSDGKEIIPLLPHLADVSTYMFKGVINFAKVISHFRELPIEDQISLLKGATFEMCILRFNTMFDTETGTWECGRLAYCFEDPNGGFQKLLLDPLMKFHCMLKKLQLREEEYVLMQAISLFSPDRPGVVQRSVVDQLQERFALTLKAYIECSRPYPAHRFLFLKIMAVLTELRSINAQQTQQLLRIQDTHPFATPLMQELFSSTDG

For the compound `O=CNc1ccccc1`, the compound was called inactive in assay [1], in assay [7], in assay [8] and in assay [10]. Further, the Potency entry in assay [2], in [3], in assay [4], in assay [5], in assay [6] and in assay [9] was “inactive” in each case. The Potency entry in assay [11], in assay [12], in [13], in assay [14] and in [15] was “inactive” throughout.

On to `CCCCCCOC(=O)CCC`, for which the result in assay [1], in [7], in assay [8] and in assay [10] was inactive. Also, the Potency result in [2], in [3], in assay [4], in assay [5], in assay [6] and in assay [9] was “inactive” throughout. Besides, the Potency result in assay [11], in assay [12], in [13], in assay [14], in assay [15] and in assay [16] was “inactive” each time.

Consider `Cc1cccc(C(C)(C)C)c1O`, for which the result in assay [1], in assay [7], in assay [8] and in [10] was inactive. For the same compound, the Potency entry in [2], in assay [3], in assay [4], in assay [5], in assay [6] and in assay [17] was “inactive” throughout. The Potency result in assay [12], in assay [13] and in assay [15] was “inactive” each time.

With `CC(=O)O[C@@H]1C(=O)O[C@@H]2[C@H]1OC(=O)[C@@H]2OC(C)=O`, the outcome in assay [1], in assay [7], in [8] and in assay [10] was inactive. The Potency result in assay [2], in assay [3], in assay [4], in [5], in [6] and in [17] was “inactive” in each case. Also, the Potency entry in assay [11], in [12], in assay [13], in [14], in [15] and in [16] was “inactive” throughout.

`CC[C@@H]1C[C@H](N(Cc2cc(C(F)(F)F)cc(C(F)(F)F)c2)C(C)=O)c2cc(C(F)(F)F)ccc2N1C(=O)OC(C)C`: the compound was called inactive in assay [1], in assay [7], in assay [8] and in assay [10]. The Potency result in assay [2], in [3], in assay [4], in assay [5], in assay [6] and in assay [17] was “inactive” each time. Besides, the Potency entry in assay [11], in [12], in assay [13], in [15] and in assay [16] was “inactive” in each case. In addition, in assay [14], the Potency is 0.77 µM (active).

Turning to `O=C(NN1CCCC1)NS(=O)(=O)c1ccc(Cl)cc1`, the call in assay [1], in [7] and in [8] was inactive. Besides, the Potency result in assay [2], in assay [3], in assay [4], in assay [5], in assay [6] and in assay [17] was “inactive” each time. Besides, the Potency entry in assay [11], in assay [12], in assay [13], in [14] and in assay [15] was “inactive” throughout.

As for `CCN(CC)CCc1nc(-c2ccccc2)no1`, the compound was called inactive in assay [1], in [7], in assay [8] and in assay [10]. Moreover, the Potency result in assay [2], in assay [3], in assay [4], in assay [5], in assay [6] and in [17] was “inactive” each time. Besides, the Potency entry in assay [11], in assay [12], in [13], in assay [14] and in assay [19] was “inactive” each time. Also, in assay [18], the max activation was -0.305%. In addition, the Potency in assay [15] is 7.76 µM (active).

Consider `CCCCCc1ccc(N)cc1`, for which the outcome in [1], in [7] and in assay [8] was inactive. In addition, the Potency entry in [2], in assay [3], in assay [4], in assay [5], in assay [6] and in [9] was “inactive” in each case. Further, the Potency entry in assay [12] and in assay [13] was “inactive” each time. Besides, the Potency in assay [15] is 31.7 µM (active); in assay [16], 6.33 µM (active).
